High-throughput results from PubChem.
A selection: hits, their analogues and other compounds. The true share with any hit is near 3%.
12-LOX inh: inhibitors of human 12S-lipoxygenase ALOX12. Potency, µM (series often up to 108 µM), usual class: inhibitors. purified 12hLO, xylenol orange hydroperoxide absorbance. 1.1% of 580,000 active
Target sequence (P18054 whole entry, looked up): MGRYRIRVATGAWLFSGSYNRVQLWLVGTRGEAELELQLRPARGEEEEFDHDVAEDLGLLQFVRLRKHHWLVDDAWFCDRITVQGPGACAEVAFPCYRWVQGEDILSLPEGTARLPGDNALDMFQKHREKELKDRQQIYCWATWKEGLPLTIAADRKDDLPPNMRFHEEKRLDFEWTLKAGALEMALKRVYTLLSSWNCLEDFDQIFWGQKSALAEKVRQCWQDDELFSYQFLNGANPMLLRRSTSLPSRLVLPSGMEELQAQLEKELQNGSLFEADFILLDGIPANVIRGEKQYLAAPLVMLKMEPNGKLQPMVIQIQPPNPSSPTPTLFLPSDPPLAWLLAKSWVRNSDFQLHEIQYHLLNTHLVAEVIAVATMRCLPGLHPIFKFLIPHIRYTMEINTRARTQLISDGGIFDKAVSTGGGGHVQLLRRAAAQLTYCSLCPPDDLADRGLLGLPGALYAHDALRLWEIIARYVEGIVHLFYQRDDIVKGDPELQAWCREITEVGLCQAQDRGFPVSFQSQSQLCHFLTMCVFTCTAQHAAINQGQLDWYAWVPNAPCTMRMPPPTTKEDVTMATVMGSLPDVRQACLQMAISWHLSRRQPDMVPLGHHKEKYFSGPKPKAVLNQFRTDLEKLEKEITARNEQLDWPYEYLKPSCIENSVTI
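Purified human 12hLO at 150 nM in 25 mM Hepes, 0.01% Triton X-100, pH 7.0, preincubated 15 min at room temperature with compound. Reaction started with 40 uM arachidonic acid, 30 min at room temperature. Hydroperoxide measured by Fe-xylenol orange, 573/405 nm absorbance ratio.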
PLK1 PBD block: PLK1 (human) polo-box domain binding inhibition; P53350; Plk1 PBD binding of FITC phosphopeptide, fluorescence polarization; Potency, µM, usual class: inhibitors; 2.8% of 360,000 active; AID 720504; further: series mostly up to about 57 µM; nearly all actives have a fitted effect of over 65% in size
VDR inh: blocks the human vitamin D receptor; P11473; VDR-SRC2-3 peptide fluorescence polarization, 2 h; Potency, µM, actives largely listed as inhibitors; 0.93% of 400,000 active; AID 504847
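Measured by FP: displacement of SRC2-3 coactivator peptide from VDR by library compounds, following a two-hour ambient incubation.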
KAT2A inh: GCN5L2 (KAT2A) acetyltransferase inhibition; 0.21% of 390,000 active; GCN5L2 HAT assay, ThioGlo1 CoA-SH fluorescence; Potency, µM (series often up to 58.9 µM), usual class: inhibitors
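Fluorescence readout, Ex340nm/Em540nm: ThioGlo1 (50uM final) reacts with free CoA thiol released as 20nM GCN5L2 acetylates H3(1-25) peptide (75uM) using acetyl-CoA (70uM). Compound and enzyme sat 15 min beforehand; 20 min room-temperature reaction.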
VDR inh confirm: inhibits human vitamin D receptor, primary hit validation; shares compounds with VDR inh; VDR-coactivator inhibition assay, qHTS confirmation; Potency, µM, most hits filed as inhibitors; 89% of 840 active; AID 602199
VDR FP: confirmation of human VDR-coactivator binding inhibitors, fluorescein label; shares compounds with VDR inh; VDR-coactivator binding, fluorescein fluorescence polarization; Potency, µM (titrated, usually from 57.1 µM), most hits filed as inhibitors; 48% of 840 active; AID 602200
VDR bla: confirmation of human vitamin D receptor inhibitors in reporter cells | shares compounds with VDR inh | VDR beta-lactamase reporter cells, FRET ratio; cells co-treated with VDR agonist LG190178 | Potency, µM (series often up to 46.1 µM), usual class: inhibitors | 23% of 840 active
VDR viability: cytotoxic in counter-screen for VDR inhibitors; shares compounds with VDR inh; cytotoxicity counter-screen, cell viability, qHTS; Potency, µM (titrated, usually from 48.3 µM), usual class: cytotoxic; 18% of 840 active; further: nearly all actives have a fitted effect of over 75% in size
TbPYK confirm: confirmation of Trypanosoma brucei pyruvate kinase inhibitors | shares compounds with PLK1 PBD block | recombinant TbPYK, Kinase-Glo ATP luminescence | Potency, µM (top dose mostly 76.9 µM), usual class: inhibitors | 67% of 890 active | AID 720569; further: nearly all actives have a fitted effect of over 70% in size
TbPYK orthogonal: inhibits T. brucei pyruvate kinase in orthogonal ADP-Glo assay; shares compounds with PLK1 PBD block; recombinant TbPYK, ADP-Glo luminescence, 60 min; Potency, µM (doses to about 76.9 µM), hits mostly inhibitors; 62% of 890 active; AID 720584; further: nearly all actives have a fitted effect of over 75% in size
Each line names hits and unclear results; the compound was inactive in the other large screens (follow-up assays come after a bar, where shown). The call rests on the fitted dose curve; in most records, active means well fitted curve in the direction sought with a large enough effect; inconclusive means small, poorly fitted or top-dose-only effect, or another doubt; inactive means no such curve, though single readings can be large; an effect the other way counts as inactive or inconclusive.

Cc1cccc(NC(=S)Nn2cnnc2)c1C	12-LOX inh inconclusive, PLK1 PBD block inconclusive, VDR inh inconclusive
CC(C)c1ccc(/C=C/c2[nH]c(=O)[nH]c(=O)c2[N+](=O)[O-])cc1	12-LOX inh inconclusive, VDR inh 22.4µM | VDR inh confirm 3.77 | VDR FP inconclusive | VDR bla inconclusive | VDR viability inactive
COc1ccccc1N1C(=O)C=C(Sc2nc(C)cc(C)n2)C1=O	12-LOX inh 10µM, PLK1 PBD block 3µM, VDR inh inconclusive | VDR inh confirm 2.8 | VDR FP 3.2µM | VDR bla 21µM | VDR viability inconclusive | TbPYK confirm 2.5µM | TbPYK orthogonal 3.2µM
Cc1ccc(-n2nnnc2C(Cl)(Cl)c2nnnn2-c2ccc(C)cc2)cc1	12-LOX inh inconclusive, PLK1 PBD block 1.1µM, VDR inh 6.3µM | VDR inh confirm 3.4 | VDR FP inconclusive | VDR bla inconclusive | VDR viability inconclusive | TbPYK confirm 1.6µM | TbPYK orthogonal 2.2µM
Cc1ccc(S(=O)(=O)Oc2ccc3c(C(F)(F)F)cc(=O)oc3c2)cc1	none (no result: PLK1 PBD block, VDR inh, KAT2A inh)
C=CCN1C(c2cccc(C(F)(F)F)c2)=CS/C1=C(\C#N)c1nnc(N2CCOCC2)n1-c1ccccc1	none (no result: VDR inh, KAT2A inh)
CCS(=O)(=O)c1ncc(Cl)c(C(=O)Nc2ccc(S(=O)(=O)N3CCCC(C)C3)cc2)n1 (stereo not given)	PLK1 PBD block inconclusive, VDR inh inconclusive | VDR inh confirm 5 | VDR FP 2.8µM | VDR bla 10µM | VDR viability 9.5µM
CC(C)Sc1nnc(CNC(=O)C23CC4CC(CC(C4)C2)C3)n1C1CCCCC1	none | TbPYK confirm 5.6µM | TbPYK orthogonal 11µM
COc1cc(/C=C2/C(=O)ON=C2C)cc(Cl)c1O	12-LOX inh inconclusive, VDR inh 89.1µM | VDR inh confirm 26.7 | VDR FP inactive | VDR bla inactive | VDR viability inactive
CCN1CCN(C(=O)Cn2ncc3c([nH]c4ccccc43)c2=O)CC1	none
Cc1ccc(C=Nc2ccc(N(C)C)cc2)o1	VDR inh 1µM | VDR inh confirm 12 | VDR FP inactive | VDR bla inactive | VDR viability inactive
COc1ccccc1-c1coc2cc(OC(=O)c3ccccc3C)ccc2c1=O	none (no result: PLK1 PBD block, VDR inh, KAT2A inh)
O=C(Nc1cccc(S(=O)(=O)Nc2ccccc2F)c1)c1ccc2ccccc2n1	12-LOX inh inconclusive, PLK1 PBD block 1.9µM, VDR inh 16µM, KAT2A inh inconclusive | VDR inh confirm 3.8 | VDR FP inconclusive | VDR bla inactive | VDR viability inactive
COc1cc(/C=C2/C(=O)c3cccc([N+](=O)[O-])c3C2=O)c(Br)cc1O	12-LOX inh 18µM, PLK1 PBD block 1.5µM, VDR inh 20µM, KAT2A inh inconclusive | VDR inh confirm 7.5 | VDR FP 3.2µM | VDR bla inconclusive | VDR viability inconclusive | TbPYK confirm 25µM | TbPYK orthogonal inactive
COc1ccc(C(=O)/C=C/C(=O)N(CC(=O)NC2CCCCC2)CC2CCCO2)c(O)c1 (stereo not given)	PLK1 PBD block 6.7µM, VDR inh 8.9µM | VDR inh confirm 6.7 | VDR FP inconclusive | VDR bla 13µM | VDR viability 15µM | TbPYK confirm 7.1µM | TbPYK orthogonal 10µM
COCCOC1CCOC2(CCN(C(=O)c3cccc(C)c3)CC2)C1 (stereo not given)	none (no result: PLK1 PBD block, VDR inh, KAT2A inh)
CC(C)C(=O)Nc1ccc(NC(=O)c2ccc3c(c2)OCO3)cc1	none
O=C(NCc1cccnc1)/C(=C\c1ccc(-c2ccc(Cl)c(Cl)c2)o1)S(=O)(=O)c1ccccc1	VDR inh 40µM | VDR inh confirm 15 | VDR FP inconclusive | VDR bla 12µM | VDR viability 15µM
O=S1(=O)NC2(CCCN(Cc3ccc(F)cc3)C2)COc2ccccc21 (stereo not given)	none (no result: PLK1 PBD block, VDR inh, KAT2A inh)
Cc1nc2ccccn2c(=O)c1CCN1CCC(C(=O)c2ccc(F)cc2)CC1	none
O=C(NNc1c2ccccc2nc2ccccc12)c1ccccc1O	none
COc1cc(/C=C2\C(=O)ON=C2c2ccc(Cl)cc2)ccc1O	12-LOX inh inconclusive, PLK1 PBD block inconclusive, VDR inh inconclusive (no result: KAT2A inh) | VDR inh confirm 7.08 | VDR FP inconclusive | VDR bla inconclusive | VDR viability inactive
CCOC(=O)C1CCCN(C(=O)c2cc(-c3ccncc3)nc3ccccc23)C1 (stereo not given)	none
Nc1nc2c(s1)CCc1c-2cnn1-c1ccccc1	PLK1 PBD block 2.7µM, VDR inh 20µM (no result: 12-LOX inh) | VDR inh confirm 4.5 | VDR FP 4µM | VDR bla inconclusive | VDR viability inconclusive
CC(C)c1cccc(NC(=O)CC2(C(=O)O)CCCC2)c1	none (no result: PLK1 PBD block, VDR inh, KAT2A inh)
c1ccc(Nc2nc(-c3cccc4ccccc34)cs2)cc1	none (no result: PLK1 PBD block, VDR inh, KAT2A inh)
O=C(/C=C/c1ccccc1Cl)c1cccnc1	PLK1 PBD block inconclusive, VDR inh 44.7µM | VDR inh confirm 6.7 | VDR FP inconclusive | VDR bla inconclusive | VDR viability inconclusive
O=C(O)c1cccc(NC(=S)NC(NC(=O)c2ccco2)C(Cl)(Cl)Cl)c1 (stereo not given)	none
O=C(CSc1ccccc1)Nc1nnc(COc2ccc(Cl)cc2)s1	12-LOX inh inconclusive, PLK1 PBD block 2.67µM, VDR inh 39.8µM, KAT2A inh inconclusive | VDR inh confirm 2.99 | VDR FP inconclusive | VDR bla inactive | VDR viability inactive
COc1cccc(CNC(=O)c2ncoc2-c2cccc(C)c2)c1OC	none (no result: PLK1 PBD block, VDR inh, KAT2A inh)
Cc1ccc(/C=C(/C#N)c2ccc(C(F)(F)F)cn2)s1	none (no result: PLK1 PBD block, VDR inh, KAT2A inh)
CCOC(=O)C(NC(=O)/C=C/c1ccccc1OC)C(=O)OCC	none (no result: PLK1 PBD block, VDR inh, KAT2A inh)
CC(C)(C)c1ccc(C(=O)CC(Sc2ccc(Cl)cc2)C(=O)O)cc1 (stereo not given)	12-LOX inh inconclusive, PLK1 PBD block 11µM, VDR inh 10µM | VDR inh confirm 11 | VDR FP 3.2µM | VDR bla inactive | VDR viability inconclusive
CC(=O)c1cn(CC(=O)NCC2CCC(C(=O)O)CC2)c2ccccc12 (stereo not given)	none (no result: PLK1 PBD block, VDR inh, KAT2A inh)
O=C(OCc1c(F)cccc1Cl)c1ccccc1Nc1ccccc1	none (no result: PLK1 PBD block, VDR inh, KAT2A inh)
CCCS(=O)(=O)Nc1ccc2c(c1)CC(=O)N2CC	none (no result: PLK1 PBD block, VDR inh, KAT2A inh)
COCCn1c(SCC(=O)c2cc(C)ccc2C)nnc1-c1ccc(Cl)cc1	none (no result: PLK1 PBD block, VDR inh, KAT2A inh)
